NS1 inh: qHTS Assay for Inhibitors of Influenza NS1 Protein Function; 270,000 compounds, 0.4% hits; AID 2326, 2010; Potency, µM (highest dose often 46.1 µM); calls by dose curve; note: actives are rising curves; nearly all actives have a fitted effect of over 50% in size
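Compounds were scored for reversing the slow growth caused by influenza A NS1 in S. cerevisiae, measured by optical density at 600 nm. Assay medium contained 2% galactose at pH 6.0; NS1-free yeast of the same strain were the positive control.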
Pf growth 48h: Primary qHTS for delayed death inhibitors of the malarial parasite plastid, 48 hour incubation; 310,000 compounds, 5.9% hits; P. falciparum luciferase growth in erythrocytes, 48 h; Potency, µM (titrated, usually from 28.7 µM), actives largely listed as inhibitors
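Luciferase-expressing P. falciparum in infected erythrocytes (2% hematocrit, 0.1% parasitemia final) in RPMI 1640/0.5% Albumax were exposed to compound for 48 hours at 37 C, 5% CO2; growth read as luminescence.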
CHX counter: Cycloheximide Counterscreen for Small Molecule Inhibitors of Shiga Toxin. cell reporter, cycloheximide protein synthesis inhibition counterscreen. max response, %. 300,000 compounds, 12% hits; in the data active = max response mostly above about 13%, no sharp cut-off; inactive = mostly below about 14%; note: read at 38.3 µM for the half of the compounds with a filed dose
SARS PLP yeast: qHTS of Yeast-based Assay for SARS-CoV PLP; S. cerevisiae expressing SARS-CoV PLpro, growth rescue; Potency, µM (top dose mostly 32.9 µM), actives largely listed as activators; 330,000 compounds, 0.19% hits; AID 485353, 2010; calls by dose curve; note: nearly all actives have a fitted effect of over 55% in size
Pf growth 96h: Primary qHTS for delayed death inhibitors of the malarial parasite plastid, 96 hour incubation | P. falciparum luciferase reporter growth, 96 h | Potency, µM (doses to about 28.7 µM), most hits filed as inhibitors | 320,000 compounds, 6.9% hits | AID 504834, 2011
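Two-generation exposure (96 h) targets delayed-death phenotype. Reporter parasites carrying integrated firefly luciferase, in red cells at 2% hematocrit and 0.05% parasitemia final, kept at 37 C, 5% CO2; luminescence loss indicates inhibition.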
Shiga toxin inh: A qHTS for Small Molecule Inhibitors of Shiga Toxin | AID 2315, 2010 | 290,000 compounds, 9.2% hits | Vero cells, Shiga toxin protein synthesis inhibition reporter | inhibition, % at 38.7 µM; in the data active = inhibition mostly above about 28%, no sharp cut-off; inactive = mostly below about 43%
Numbers stand for hits; [ ] = dose if it differs, or a comment. Shown are actives, neighbours in structure and some others; about 21% of the full set was active somewhere. Unless noted, calls come from the whole dose curve; as a rule, active = well fitted inhibition curve with a large enough effect; inconclusive = small, poorly fitted or top-dose-only effect, or another doubt; inactive = no such curve, though single readings can be large or run the other way.

O=C(NCc1ccco1)c1cnn2c(C(F)F)cc(-c3ccccc3)nc12 was read as NS1 inh inactive, Pf growth 48h inactive, CHX counter inactive, SARS PLP yeast inactive and Shiga toxin inh inactive.
CCOc1ccccc1CNC(c1ccccc1)c1ccccc1 was read as NS1 inh inactive, Pf growth 48h inactive, CHX counter inactive, SARS PLP yeast inactive and Pf growth 96h inconclusive.
Fc1cc(F)c(F)c(SCn2cc(Br)cn2)c1F was read as Pf growth 48h inactive, SARS PLP yeast inactive and Pf growth 96h inactive.
CCN(CC)S(=O)(=O)c1ccc(C(=O)Nc2cc(C)on2)cc1 was read as NS1 inh inactive, Pf growth 48h 12µM, CHX counter inactive, SARS PLP yeast inactive, Pf growth 96h 7.4µM and Shiga toxin inh inactive.
`Cc1cc(CN2CCCCC2)c(O)c(CN2CCCCC2)c1` gave NS1 inh inactive.
For CCC(NC(=O)COc1cc2c(c3oc(=O)c(C)c(C)c13)CCC(C)(C)O2)C(=O)O (configuration not stated) the results were NS1 inh inactive, Pf growth 48h inactive[0.00184 µM], CHX counter inactive, SARS PLP yeast inactive, Pf growth 96h inconclusive and Shiga toxin inh inactive.
`NC(=O)c1ccsc1NC(=O)COC(=O)c1ccccc1NCc1ccco1` gave NS1 inh inactive, Pf growth 48h inactive, CHX counter 33.5, SARS PLP yeast inactive, Pf growth 96h inconclusive and Shiga toxin inh 106.8.
`CN1C/C(=C\c2ccc(N3CCOCC3)cc2)C(=O)/C(=C/c2ccc(N3CCOCC3)cc2)C1` gave NS1 inh inactive, Pf growth 48h inconclusive, CHX counter inactive, SARS PLP yeast 10µM, Pf growth 96h inactive and Shiga toxin inh inactive.
For CCc1ccccc1OCC(=O)Nc1nc(-c2cccnc2)cs1 the results were Pf growth 48h 4.15µM, CHX counter inactive, SARS PLP yeast inconclusive, Pf growth 96h 4.15µM and Shiga toxin inh inactive.
For O=C(NCc1ccc(Cl)cc1)c1cccc(NC(=O)c2ccccc2)c1 the results were NS1 inh inactive, Pf growth 48h inactive, CHX counter inactive, SARS PLP yeast inactive, Pf growth 96h inconclusive and Shiga toxin inh inactive.
Cc1ccc(S(=O)(=O)N2CCCC2CNC(=O)C(=O)Nc2ccc(F)cc2F)cc1 (configuration not stated) was read as Pf growth 48h inactive, SARS PLP yeast inactive and Pf growth 96h inconclusive.
`CCOc1ccc(NC(=O)CN(C)C(=O)CC(NC(=O)c2ccccc2)c2ccccc2)cc1OCC` (configuration not stated) gave Pf growth 48h inconclusive, SARS PLP yeast inactive and Pf growth 96h inconclusive.
For COC1C(OC(=O)/C=C/C=C/C=C/C=C/C(=O)O)CCC2(CO2)C1C1(C)OC1CC=C(C)C (configuration not stated) the results were Pf growth 48h 0.0038µM and Pf growth 96h inconclusive.
For CC(=O)c1cc2ccccc2oc1=O the results were Pf growth 48h inactive, SARS PLP yeast inactive and Pf growth 96h inactive.
Screening CC1CCc2c(C(=O)NCCN3CCOCC3)csc2C1 (configuration not stated) returned NS1 inh inconclusive, Pf growth 48h inactive, CHX counter inactive, SARS PLP yeast inactive, Pf growth 96h 8.28µM and Shiga toxin inh inactive.
For N/C(=N\OC(=O)c1cccc(Br)c1)c1ccc(Br)cc1 the results were NS1 inh inactive, Pf growth 48h inactive, CHX counter inactive, SARS PLP yeast inactive, Pf growth 96h 1.9µM and Shiga toxin inh inactive.
`Cc1cccnc1NC(=O)CCn1c(=O)oc2ccccc21` gave NS1 inh inactive, Pf growth 48h inactive, CHX counter inactive, SARS PLP yeast inactive, Pf growth 96h inactive and Shiga toxin inh inactive.
Screening Cc1ccc(S(=O)(=O)N(C)C)cc1NC(=O)COC(=O)Cc1cccs1 returned Pf growth 48h inconclusive, SARS PLP yeast inactive and Pf growth 96h inactive.
For CC(C)Oc1ccc(C(=O)NCCCNC(=O)c2cccnc2)cc1 the results were NS1 inh inactive, Pf growth 48h inactive, CHX counter inactive, SARS PLP yeast inactive, Pf growth 96h inactive and Shiga toxin inh inactive.
Screening Cc1ccc(C(=O)Nc2ccc(C(=O)N/N=C/c3ccccn3)cc2)cc1 returned NS1 inh inactive, Pf growth 48h inconclusive, CHX counter 25, SARS PLP yeast inactive, Pf growth 96h inactive and Shiga toxin inh 31.
CC(C)CNC(=S)NC(=O)c1ccc(F)cc1 was read as NS1 inh inactive, Pf growth 48h inactive, CHX counter 61.7, SARS PLP yeast inconclusive, Pf growth 96h inactive and Shiga toxin inh 118.2.
Screening CN1CCN(CCNC(=O)c2ccc3nc(-c4ccc(F)cc4)c(-c4ccc(F)cc4)nc3c2)CC1 returned NS1 inh inactive, Pf growth 48h 9.28µM, CHX counter inactive, SARS PLP yeast inactive, Pf growth 96h inconclusive and Shiga toxin inh inactive.
NCCCCNS(=O)(=O)c1cccc2c(Cl)cccc12 was read as NS1 inh inactive.
For N/C(=N\OC(=O)CCCc1ccccc1)c1cccc([N+](=O)[O-])c1 the results were NS1 inh inactive, Pf growth 48h inactive, CHX counter inactive, SARS PLP yeast inactive, Pf growth 96h inactive and Shiga toxin inh inactive.
`O=C(CSc1nccc2ccccc12)N1CCN(c2ccccn2)CC1` gave NS1 inh inactive, CHX counter inactive, SARS PLP yeast inactive, Pf growth 96h inactive and Shiga toxin inh inactive.
Cc1onc(-c2ccccc2)c1C(=O)Nc1nc(-c2ccccc2)cs1 was read as NS1 inh inactive, Pf growth 48h inactive, CHX counter 30.5, SARS PLP yeast inactive and Shiga toxin inh 95.6.
Screening CC1SCC(=O)N(CC(=O)Nc2ccc3c(c2)OCCO3)C1=O (configuration not stated) returned Pf growth 48h inactive[5.75 µM], CHX counter 32.8, SARS PLP yeast inactive, Pf growth 96h inactive and Shiga toxin inh inactive.
COc1ccccc1-c1cc(C(F)(F)F)nc(NCc2cccs2)n1 was read as NS1 inh inactive, Pf growth 48h inconclusive, CHX counter inactive, SARS PLP yeast inactive, Pf growth 96h 5.9µM and Shiga toxin inh inactive.
Screening O=C1c2oc3ccccc3c(=O)c2C(c2ccc(Cl)cc2)N1c1ncccn1 (configuration not stated) returned NS1 inh inactive.

High-throughput results from PubChem BioAssay.
